CHOP inh = inhibitors of CHOP promoter induction, primary screen, cell-based, unfolded protein response, luciferase reporter; CHO-K1 CHOP-promoter luciferase, tunicamycin-induced, 15-18 h; inhibition, % at 10 µM; 3.8% of 220,000 active; AID 2732, 2010;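 active = compounds that reduced the stress-induced luciferase reporter signal by more than about 70% of percent inhibition, limit read from the data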;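 note: 0% = tunicamycin plus vehicle and 100% = wells without tunicamycin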
WT yeast gro inh = growth inhibition of WT strain, primary screen, mitochondrial fusion inhibitor project, WT and mutant strains, chemical genetic | mitochondrial fusion phenotypic screen | inhibition, % at 10 µM | 2.1% of 190,000 active | AID 1362, 2008; in the data active = inhibition above about 58%; tested in S. cerevisiae
Arbovirus inh = antivirals against arbovirus infection, primary screen, cell-based, full library, 10K replicate subset; inhibition, % at 10 µM; arbovirus infection cell-based antiviral screen; 0.37% of 200,000 active; AID 1251, 2008; in the data active = inhibition above about 30%
L major viab = Leishmania major promastigote growth inhibition, primary screen; Leishmania major promastigotes, resazurin fluorescence viability; AID 1063, 2008; inhibition, % at 10 µM; 9% of 200,000 active; in the data active = inhibition above about 50%;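 note: promastigotes grown with compound for 44 hours at 28 °C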
CHOP inh conf = retest of CHOP induction inhibitors, confirmation, cell-based; shares compounds with CHOP inh; CHO-CHOP promoter luciferase reporter, tunicamycin-induced, luminescence; inhibition, % at 10 µM; 45% of 2,100 active;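 active = mean of three repeat readings of reporter signal inhibition above a set limit, cut at about 70% in these data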;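 note: 0% = tunicamycin plus vehicle and 100% = wells lacking tunicamycin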
An asterisk follows results filed as active; / = no result given. Shown are actives, neighbours in structure and some others; about 12% of the full set was active somewhere.

SMILES | CHOP inh | WT yeast gro inh | Arbovirus inh | L major viab | CHOP inh conf
Cc1cc(C)n(CCN(C)c2nc3nonc3nc2NC2CC2)n1 | 1.5 | -12.5 | 8.2 | -6.5 | /
COc1cc(/C=C2/C(=O)c3cccc([N+](=O)[O-])c3C2=O)c(Br)cc1O | 107.3* | 2.1 | -33.0 | 99.7* | 4.0
CC1(C)CCCN(Cc2c(O)ccc3c(=O)c(-c4nc5ccccc5s4)c(N)oc23)C1 | 104.0* | / | / | / | 2.1
O=C(CCNC(=O)c1ccccc1Cl)Nc1nc(-c2ccccc2Cl)cs1 | -19.1 | 36.9 | 3.3 | 5.4 | /
CCN1/C(=C/C(C)=C/c2sc3ccccc3[n+]2CC)Sc2ccccc21 | 110.4* | 88.8 | -32.4 | 99.8* | 141.2*
COc1ccc(C2CC(c3c(-c4ccccc4)c4cc(Cl)ccc4[nH]c3=O)=NN2S(C)(=O)=O)cc1OC (centres undefined) | 107.7* | -8.8 | 3.4 | -3.8 | 125.0*
CC(C)C(=O)Nc1ccc(N2CCN(C(=O)c3cccs3)CC2)cc1 | -6.0 | -10.4 | 0.5 | -6.2 | /
O=C(O)c1cccc(Nc2cc(Cl)c3nonc3c2[N+](=O)[O-])c1 | 29.9 | 5.2 | 6.5 | 4.4 | /
COc1ccccc1/C=C/C(=O)OCC(=O)Nc1cc(C(F)(F)F)ccc1N1CCOCC1 | 8.3 | 1.2 | -13.4 | -5.1 | /
Cc1ccc(C(C)C)c(OCc2ccc(C(=O)N/N=C/c3ccc(C(=O)O)cc3)cc2)c1 | 96.8* | / | / | / | 30.9
CC1(C)Oc2ccc3ccc(=O)oc3c2/C(=C/Nc2ccc(O)cc2)C1=O | 49.8 | 7.7 | -7.0 | 27.8 | /
C/C(=N\n1cnnc1)c1ccc(C#N)cc1 | 6.8 | -0.1 | 16.5 | -8.1 | /
Cc1ccc(C(=O)Oc2oc(-c3ccco3)nc2C=Nc2ccc(Cl)cc2)cc1 | 100.7* | 0.9 | 0.8 | -9.9 | 0.0
CCCCN1Cc2c(nc3cc(-c4ccco4)[nH]n3c2=O)C1=O | -12.0 | / | / | / | /
Cc1csc(NC(=O)Cn2nc(C)c([N+](=O)[O-])c2C)n1 | 20.2 | -7.2 | 4.3 | -2.6 | /
CC1CCCCC1NC(=S)NC(=O)c1sc2ccccc2c1Cl (centres undefined) | -0.8 | 22.4 | 10.7 | 2.0 | /
Cc1cc(=O)oc2cc(NC(=O)c3cc([N+](=O)[O-])ccc3N3CCOCC3)ccc12 | 9.0 | -1.8 | 14.1 | 6.1 | /
CCOC(=O)c1ccc(NC(=O)c2nc[nH]c2C(=O)N[C@@H](C)C(=O)OC(C)(C)C)cc1 | 97.5* | / | / | / | 103.8*
CC(C)=CCN1CCN(Cc2cnc(C)s2)CC1CCO (centres undefined) | 2.1 | -0.9 | -2.2 | 7.8 | /
Cc1cc(NC(=O)C2CCCCC2)n(-c2nc3ccccc3[nH]2)n1 | 102.1* | 5.9 | -19.2 | 13.8 | 39.8
C=CCSc1n[nH]c(-c2ccc(OCCCC)cc2)n1 | 106.2* | 38.2 | -27.8 | 7.2 | 97.3*
CCN(Cc1ccncc1)C(=O)C1CCN(S(=O)(=O)c2cccs2)CC1 | 0.1 | -17.2 | 0.6 | -2.9 | /
CC12CCC(c3n[nH]c(=S)nc31)C2(C)C (centres undefined) | 21.3 | 13.1 | 11.6 | -3.5 | /
CCOC(=O)c1sc(Nc2nc3ccc(OC)cc3s2)cc1C | 31.7 | 57.2 | -12.4 | -0.6 | /
CC(=O)Nc1ccc(Nc2nnc(-c3ccc(C)c(S(=O)(=O)NCC4CCCO4)c3)c3ccccc23)cc1 (centres undefined) | -22.8 | / | / | / | /
SMILES | CHOP inh | WT yeast gro inh | Arbovirus inh | L major viab | CHOP inh conf
CCN(CC)CCNc1nc2nonc2nc1NCCN(CC)CC | -8.7 | / | / | / | /
CN1CCN(S(=O)(=O)c2ccc(NC(=S)NC(=O)C3CCCC3)cc2)CC1 | 4.6 | 4.9 | 10.2 | 7.1 | /
CCOc1ccc2nc(NCCNC(=O)Nc3cccc(C)c3)c(C#N)cc2c1 | 102.9* | 22.1 | 4.5 | 7.0 | 23.3
Clc1ccc(-n2ncc3c(NCc4ccc5c(c4)OCO5)ncnc32)cc1 | 103.9* | 6.5 | -1.2 | -14.4 | 39.4
Fc1ccccc1-c1nc(-c2ccc(Cl)cc2)no1 | / | / | / | -5.3 | /
S=c1[nH]nc(COc2ccc(Cl)cc2)n1Cc1ccco1 | 12.9 | 31.0 | 2.8 | 2.1 | /
Cc1c(CCO)c(=O)n(-c2ccccc2)n1S(=O)(=O)c1ccc(Cl)cc1 | 31.0 | -7.6 | -0.1 | -4.7 | /
Cc1ccc(S(=O)(=O)n2[nH]c(=O)cc2N)cc1 | -1.0 | -0.9 | 2.6 | 0.7 | /
CC(C)(O)C#Cc1ccc(C(=O)N2CCN(c3ccc(Cl)cc3)CC2)cc1 | 63.0 | 27.1 | 11.8 | -1.5 | /
N#CNC(=Nc1ccc(Cl)cc1)Oc1ccccc1 | -15.9 | / | / | / | /
CCc1ccc(OCC(=O)NNC(=O)CSc2ncnc3sc(C)c(C)c23)cc1 | 100.9* | -0.1 | -9.9 | -5.9 | 12.9
O=C1CC(N(CCc2ccccc2)C(=S)Nc2ccccc2)C(=O)N1c1ccc(F)cc1 (centres undefined) | -2.9 | / | / | / | /
Cc1cccc(NS(=O)(=O)c2ccc(C3CCCCC3)cc2)c1 | 107.4* | 73.7* | -32.6 | 17.4 | 132.5*
COC(=O)/C=C1\OC(c2ccccc2)=CC1=O | 108.3* | -4.8 | -4.9 | -2.8 | -53.4
CCn1cc(C(=O)O)c(=O)c2cc(F)c(N3CCNC(C)C3)c(F)c21 (centres undefined) | -11.2 | / | / | / | /
Cc1c(C(=O)OCC(=O)N2CC(=O)Nc3ccccc32)oc2ccc(Br)cc12 | 104.1* | -1.0 | 2.0 | -1.1 | 1.4
O=[N+]([O-])c1ccc(Sc2nc3ccccc3o2)c([N+](=O)[O-])c1 | 109.0* | 75.2 | -29.9 | 19.3 | 122.4*
O=C(c1ccc([N+](=O)[O-])cc1)N1CCSC1c1ccc(Br)cc1 (centres undefined) | 6.3 | 19.9 | 7.6 | 5.1 | /
Cc1cccc2cc3c(N)c(C#N)sc3nc12 | 99.3* | 25.6 | 4.4 | -2.9 | 69.5*
Cc1ccc(-n2c(C)cc3c2CC(C)(C)CC3=O)cc1C | 105.3* | 11.4 | -8.8 | -0.8 | 37.7
Cc1cccc(C)c1N1CCN(c2ccc3nnc(C(F)(F)F)n3n2)CC1 | 106.3* | 77.6* | -45.8 | 59.8* | 101.5*
C#CCSc1nncn1C(=O)/C=C/c1ccccc1 | 105.0* | -13.8 | -0.3 | -1.0 | -7.9
C=C(C)CSc1nc2sc3c(c2c(=O)n1C1CCCCC1)CCN(C)C3 | 10.3 | / | / | / | /
Nn1c(Nc2ccccc2)nc2sc3c(c2c1=O)CCC3 | 96.5* | 30.7 | -10.2 | 1.8 | 45.2
COc1cc(C(O)c2nc3ccccc3s2)cc(OC)c1OC (centres undefined) | 7.4 | / | / | / | /
O=c1nc2n(c3ccc(Br)cc13)CCS2 | 16.1 | -23.0 | -4.8 | -7.8 | /
Cc1ccc(O)c(-c2cc(-c3cccc(Br)c3)n[nH]2)c1 | 96.7* | 93.2 | -34.7 | 31.8 | 33.8
Cc1ccccc1OCc1n(CC(=O)OC2CC(C)CCC2C(C)C)c2ccccc2[n+]1C (centres undefined) | 107.6* | 62.3* | -33.5 | 100.6* | 137.2*

Screens: PubChem, several laboratories
